Drawing on PubChem BioAssay, this text covers composite z-score and z-score for 17 molecules.

Test [1] is described as follows: binders of probe aFSTL3 on microarray, primary screen, stem cell growth factor project, biochemical, small-molecule microarray, fluorescence 635/667 (AID 1064).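 Also: measures binding of the biotinylated anti-FSTL3 antibody to printed compounds.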 As to conditions: higher = more signal.
Test [2] in a line: binders from COS7 lysate, DM2A8 probe, primary screen, torsin A project, cell lysate, small-molecule microarray, fluorescence 635/667 (AID 1065). Conditions: higher = more signal, COS7 lysate expressing mutant human TOR1A.
Test [3] is described as follows: binders of probe aFGF2 on microarray, primary screen, stem cell growth factor project, biochemical, small-molecule microarray, fluorescence 635/667 (AID 1067).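 Also: measures binding of biotinylated aFGF2 protein to printed compounds on slides; z-score merges feature fluorescence and signal-to-noise across triplicate slides.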 Conditions: higher = more signal.
A short description of test [4]: binders of probe aFGF10 on microarray, primary screen, stem cell growth factor project, biochemical, small-molecule microarray, fluorescence 635/667 (AID 1071).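 Also: score merges 667 nm spot intensity and signal to noise from triplicate slides.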 As to conditions: higher = more signal.
In test [5] the target is Neurogenic locus notch homolog protein 2 (Homo sapiens) (UniProt Q04721). As to the kind of experiment: Notch2 binders on small-molecule microarrays, primary screen, biochemical, small-molecule microarray, 635 nm fluorescence, stem cell growth factors (AID 1073). Conditions: Notch2 binding, higher = more signal.
The target in test [6] is Pro-neuregulin-1, membrane-bound isoform (Homo sapiens) (UniProt Q02297). In words: NRG1 binders on small-molecule microarrays, primary screen, psychiatric disease protein project, biochemical, small-molecule microarray, fluorescence 635/667 (AID 1075).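 Also: score combines 667 nm spot fluorescence with signal to noise.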 Conditions: NRG1 binding, 635 nm fluorescence, higher = more signal.
The test system of test [7] is Neuregulin-1 EGF-like domain. As to the kind of experiment: binders of neuregulin-1 EGF-like domain, primary screen, biochemical, small-molecule microarray, 635 nm fluorescence (AID 1081).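 Also: binding of the protein to compounds printed on small-molecule microarray slides.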 Conditions: small-molecule microarray binding, higher = more signal.
Test [8] is described as follows: FRG1 promoter luciferase signal modulators, primary screen, FRG1 inhibition for FSHD, cell-based, C2C12 myotubes, firefly/Renilla luciferase, luminescence (AID 1084). As to conditions: higher = more signal, called active from +8 up or from −8 down.
Test [9] is described as follows: binders of probe aFST on microarray, primary screen, stem cell growth factor project, biochemical, small-molecule microarray, fluorescence 635/667 (AID 1086).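 Also: score merges 667 nm fluorescence with signal-to-noise of each printed compound spot.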 Conditions: higher = more signal.
A short description of test [10]: binders of probe aHhip on microarray, primary screen, stem cell growth factor project, biochemical, small-molecule microarray, fluorescence 635/667 (AID 1087).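 Also: score merges spot fluorescence at 667nm with spot signal to noise ratio.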 Conditions: higher = more signal.

Active and inactive are the calls of the source.

Chain of Pro-neuregulin-1, membrane-bound isoform (Homo sapiens) (Q02297 whole entry, looked up, the tested form may be a part, canonical isoform): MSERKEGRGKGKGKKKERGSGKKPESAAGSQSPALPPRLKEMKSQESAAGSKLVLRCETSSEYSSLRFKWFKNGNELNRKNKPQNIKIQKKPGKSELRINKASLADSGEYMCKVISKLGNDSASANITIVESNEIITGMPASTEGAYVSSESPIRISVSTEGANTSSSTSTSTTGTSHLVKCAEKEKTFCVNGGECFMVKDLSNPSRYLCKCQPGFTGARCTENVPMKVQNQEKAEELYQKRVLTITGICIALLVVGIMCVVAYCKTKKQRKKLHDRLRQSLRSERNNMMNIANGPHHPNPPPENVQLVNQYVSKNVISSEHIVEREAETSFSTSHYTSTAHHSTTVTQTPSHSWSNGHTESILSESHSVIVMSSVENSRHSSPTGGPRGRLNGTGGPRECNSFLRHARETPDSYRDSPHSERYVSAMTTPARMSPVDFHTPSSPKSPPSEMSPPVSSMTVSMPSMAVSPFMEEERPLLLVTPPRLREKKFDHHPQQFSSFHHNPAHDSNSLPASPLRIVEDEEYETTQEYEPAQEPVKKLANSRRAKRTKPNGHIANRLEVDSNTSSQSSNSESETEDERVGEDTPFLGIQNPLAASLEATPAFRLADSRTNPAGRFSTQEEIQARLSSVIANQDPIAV
Chain of Neurogenic locus notch homolog protein 2 (Homo sapiens) (Q04721 whole entry, looked up, canonical isoform): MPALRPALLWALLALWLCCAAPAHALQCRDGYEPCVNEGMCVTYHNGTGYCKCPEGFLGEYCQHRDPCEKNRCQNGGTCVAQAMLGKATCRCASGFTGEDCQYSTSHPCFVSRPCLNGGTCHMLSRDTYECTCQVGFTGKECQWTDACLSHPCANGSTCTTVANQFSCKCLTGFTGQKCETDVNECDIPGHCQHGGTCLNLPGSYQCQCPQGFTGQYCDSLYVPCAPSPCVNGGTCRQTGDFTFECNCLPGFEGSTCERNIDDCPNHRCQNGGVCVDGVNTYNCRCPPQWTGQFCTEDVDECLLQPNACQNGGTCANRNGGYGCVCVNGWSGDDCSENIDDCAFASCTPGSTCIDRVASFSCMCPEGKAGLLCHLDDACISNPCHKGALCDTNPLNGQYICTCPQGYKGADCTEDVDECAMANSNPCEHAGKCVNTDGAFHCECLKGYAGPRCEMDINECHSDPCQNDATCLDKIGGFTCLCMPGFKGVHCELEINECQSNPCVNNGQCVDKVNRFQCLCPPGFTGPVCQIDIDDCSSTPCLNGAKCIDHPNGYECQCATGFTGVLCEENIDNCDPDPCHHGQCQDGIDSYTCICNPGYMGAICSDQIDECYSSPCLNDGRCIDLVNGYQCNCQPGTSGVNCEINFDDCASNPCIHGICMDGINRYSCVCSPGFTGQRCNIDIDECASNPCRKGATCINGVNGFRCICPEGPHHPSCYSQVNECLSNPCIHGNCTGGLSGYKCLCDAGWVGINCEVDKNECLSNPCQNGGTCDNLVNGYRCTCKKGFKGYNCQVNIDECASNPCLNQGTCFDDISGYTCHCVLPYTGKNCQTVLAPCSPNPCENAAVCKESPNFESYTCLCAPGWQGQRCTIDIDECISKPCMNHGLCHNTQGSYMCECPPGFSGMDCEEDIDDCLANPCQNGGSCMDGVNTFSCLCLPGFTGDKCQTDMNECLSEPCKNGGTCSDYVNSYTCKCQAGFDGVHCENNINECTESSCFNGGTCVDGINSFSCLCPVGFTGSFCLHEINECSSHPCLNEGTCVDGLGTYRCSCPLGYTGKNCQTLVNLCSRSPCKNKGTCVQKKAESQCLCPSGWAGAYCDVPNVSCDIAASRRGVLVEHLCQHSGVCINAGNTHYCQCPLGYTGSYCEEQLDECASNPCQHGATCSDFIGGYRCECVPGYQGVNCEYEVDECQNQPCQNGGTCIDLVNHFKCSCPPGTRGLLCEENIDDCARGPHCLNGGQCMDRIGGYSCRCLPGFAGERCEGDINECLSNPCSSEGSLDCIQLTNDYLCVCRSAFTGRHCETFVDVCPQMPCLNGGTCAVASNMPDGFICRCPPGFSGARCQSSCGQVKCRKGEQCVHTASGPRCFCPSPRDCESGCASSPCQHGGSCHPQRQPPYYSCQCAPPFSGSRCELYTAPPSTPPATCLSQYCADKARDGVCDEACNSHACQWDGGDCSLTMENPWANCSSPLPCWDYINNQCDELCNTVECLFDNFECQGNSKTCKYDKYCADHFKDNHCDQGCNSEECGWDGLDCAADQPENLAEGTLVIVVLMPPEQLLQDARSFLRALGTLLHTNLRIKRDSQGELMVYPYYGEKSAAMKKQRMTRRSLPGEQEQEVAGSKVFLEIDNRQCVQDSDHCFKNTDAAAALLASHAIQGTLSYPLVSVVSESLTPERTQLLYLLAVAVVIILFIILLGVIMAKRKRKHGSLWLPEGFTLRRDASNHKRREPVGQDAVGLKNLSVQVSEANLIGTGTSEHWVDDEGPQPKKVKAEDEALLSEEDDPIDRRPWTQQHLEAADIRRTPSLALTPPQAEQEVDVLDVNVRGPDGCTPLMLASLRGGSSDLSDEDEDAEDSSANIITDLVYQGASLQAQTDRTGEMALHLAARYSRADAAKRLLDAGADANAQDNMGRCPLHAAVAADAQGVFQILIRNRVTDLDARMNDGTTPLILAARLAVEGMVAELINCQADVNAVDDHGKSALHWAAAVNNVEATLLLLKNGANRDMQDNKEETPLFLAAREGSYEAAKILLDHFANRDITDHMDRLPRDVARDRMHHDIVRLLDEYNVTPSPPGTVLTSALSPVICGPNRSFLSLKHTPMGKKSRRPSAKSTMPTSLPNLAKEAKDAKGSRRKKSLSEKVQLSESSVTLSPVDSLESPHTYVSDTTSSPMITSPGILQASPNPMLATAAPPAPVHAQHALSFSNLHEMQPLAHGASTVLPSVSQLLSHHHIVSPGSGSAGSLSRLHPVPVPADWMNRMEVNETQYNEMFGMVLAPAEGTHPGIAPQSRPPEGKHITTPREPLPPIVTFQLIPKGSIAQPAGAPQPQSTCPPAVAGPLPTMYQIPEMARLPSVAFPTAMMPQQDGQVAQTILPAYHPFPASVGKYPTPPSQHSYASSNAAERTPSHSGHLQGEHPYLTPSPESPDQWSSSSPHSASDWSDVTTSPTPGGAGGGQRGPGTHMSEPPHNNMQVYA

In the case of `C[C@@H]1ON(c2ccc(C(=O)OC(C)(C)C)cc2)[C@H](c2ccc(Br)cc2)[C@H]1C(=O)N1C(=O)OC[C@H]1Cc1ccccc1`, the composite z-score in test [1] is -0.312; in test [2], 0.155; in test [3], 0.0333; in test [4] it was 0.552; in test [5], 1.52; in [6], 1.05. For the same molecule, the results for the composite z-score in [7], in test [9] and in [10] were 1.11, 0.492 and -0.0618, respectively. The z-score in [8] was 0.002 (inactive).
For the molecule `[N-]=[N+]=NCc1ccccc1C[C@]1(C(=O)NCC(O)CO)N=C(c2ccc(OCCCO)cc2)O[C@H]1c1ccccc1CN=[N+]=[N-]` (stereo not given in full), the composite z-score in test [1] stood at 0.0591; in test [2], 0.696; in test [3], 0.139; in test [4] it was 1.14; in [5] it was 0.566; in test [6], 1.34. The composite z-score in [7] was 1.16; in test [9], 0.723; in test [10], -0.0618. In test [8], the z-score is -0.799 (inactive).
For the molecule `CCCC[C@@H]1C[C@H]1[C@@H](NC(=O)c1ccccc1)c1ccc(Cl)cc1`, the composite z-score was 1.22 in test [1]; -0.657 in [2]; -0.196 in test [3]; -2.08 in test [4]; -2 in test [5]; -0.596 in test [6]. In addition, the composite z-score was 1.36 in [7], -0.833 in [9] and -0.134 in [10]. Moreover, the z-score in test [8] is 1.62 (inactive).
On to `COCCOC(=O)N1C(=O)[C@@]2(c3cc(C#CC4(O)CCCCCC4)ccc31)[C@H](C(=O)N1CCCCCCC1)[C@H]1C(=O)O[C@H](c3ccccc3)[C@H](c3ccccc3)N1[C@@H]2c1ccc(OCCO)cc1`, for which the composite z-score was determined as 3.43 in test [1]; 1.62 in [2]; 0.79 in [3]; 1.2 in test [4]; 1.26 in test [5]; 2.18 in test [6]. Moreover, the composite z-score in test [7] turned out to be 1.24; in test [9] it was 3.29; in test [10], 1.77. The z-score in test [8] was -3.21 (inactive).
With `COc1ccc([Si](C)(C)[C@@H]2[C@@H](CC(=O)N3CCC[C@H]3CO)O[C@]3(C(=O)N(Cc4ccc(N5C(=O)c6cccc7cccc5c67)cc4)c4ccccc43)[C@H]2C)cc1`, the composite z-score in test [1] was -0.629; in test [2], 0.847; in test [3], -0.0563; in test [4] it was 0.995; in test [5], 0.733; in test [6], 1.5. For the same molecule, the composite z-score in test [7] is 0.976; in test [9] it was 0.622; in [10], -0.216. The z-score in [8] was -1.5 (inactive).
`CC[C@H]1C2=C3C(CC[C@H]4C(OCc5ccc(F)cc5C(F)(F)F)OC[C@](C)([C@@H]34)N(C(=O)OC(C)(C)C)C2)C2COC(=O)OCC21` (stereo not given in full): the composite z-score in [1] was 0.0488; in test [2], -0.377; in test [3], 0.0246; in [4] it was 0.112; in test [5], 1.25; in test [6], 1.47. Further, the composite z-score in test [7] was 0.874; in test [9], 1.73; in test [10], -0.0047. Moreover, in test [8], the z-score is 1.82 (inactive).
Consider `CCCN1C(=O)[C@]2(Cc3ccccc3)N=C(c3ccc(OCCCO)cc3)O[C@@H]2c2ccccc21`, for which the composite z-score is 0.224 in test [1]; 1.12 in [2]; -0.0226 in test [3]; 0.347 in [4]; 0.415 in test [5]; 0.305 in test [6]. The composite z-score in test [7] is 1.3; in test [9] it was 0.195; in test [10], -0.198. The z-score in [8] is -0.355 (inactive).
Consider `CCOc1cc(C(O)C2C=CC3C(=O)N(C)C(=O)C3N2N2CCCCC2)ccc1O` (stereo not given), for which the composite z-score was -0.152 in [1]; 0.38 in test [2]; 0.0421 in test [3]; 0.348 in [4]; 0.885 in test [5]; 1.45 in test [6]. Besides, the composite z-score in test [7] was 0.496; in test [9], 0.707; in test [10], 0.0139. In addition, in test [8], the z-score was 0.133 (inactive).
For the molecule `O=C1c2ccccc2[C@](Cc2ccccc2I)(C(=O)NCCN2CCOCC2)[C@H](c2ccc(CO)cc2)N1Cc1ccccc1`, the composite z-score was -0.0634 in test [1]; 0.783 in [2]; -0.0356 in test [3]; 0.699 in [4]; 1.33 in test [5]; 1.1 in test [6]. The composite z-score in test [7] was 1.33; in test [9] it was 0.983; in test [10], 0.519. Besides, in test [8], the z-score was -3.84 (inactive).
In the case of `CCOC(=O)C[C@H]1[C@H](OC(=O)c2ccc(C(=O)c3ccccc3)cc2)[C@@H](NC(=O)c2ccc3ccccc3c2)c2cc(OCCCO)ccc2N1C(=O)c1ccccc1`, the composite z-score in test [1] was -0.476; in test [2] it was 0.443; in test [3] it was -0.0943; in test [4], 0.757; in [5], 1.48; in test [6], 1.01. For the same molecule, the composite z-score is 1.07 in test [7], 0.355 in test [9] and -0.0672 in test [10]. The z-score in [8] was 0.0732 (inactive).
For the molecule `COc1ccc([Si](C)(C)[C@H]2[C@H](CCn3cc(CCO)nn3)O[C@@]3(C(=O)N(Cc4ccc(N5C(=O)c6cccc7cccc5c67)cc4)c4ccccc43)[C@@H]2C)cc1`, the composite z-score in [1] is -0.619; in test [2], 0.355; in test [3] it was -0.0583; in test [4], 0.53; in [5], 0.611; in test [6], 1.16. Also, the composite z-score in [7] came out at 1.1; in test [9], 0.372; in [10], 0.0695. Moreover, in test [8], the z-score was -4.65 (inactive).
As for `Cc1ccc(C(C)CC(O)C2C=CC3C(=O)N(c4ccccc4)C(=O)C3N2Nc2ccc(C(C)C)cc2)o1` (stereo not given), the composite z-score in test [1] worked out at 1.15; in [2], 1.05; in test [3] it was 0.102; in [4], 0.712; in [5] it was 1.58; in [6], 1.93. Further, the composite z-score is 0.765 in test [7], 0.992 in test [9] and -0.0772 in test [10]. Also, the z-score in test [8] was 0.543 (inactive).
`CC(C)N1CC=CC23O[C@@H]4C=CCCOC(=O)C4[C@H]2C(=O)N(CCO)[C@@H]3C1=O` (stereo not given in full): the composite z-score in [1] is 0.108; in [2], 2.11; in [3], -0.177; in test [4], -0.351; in test [5] it was -0.537; in [6], -0.637. The composite z-score was 0.606 in test [7], -0.398 in test [9] and -0.0939 in test [10]. The z-score in test [8] was -0.286 (inactive).
Take `CN(C)C(=O)[C@]1(CCC(=O)OC(C)(C)C)N=C(c2ccc(OCCCO)cc2)O[C@@H]1c1ccccc1`: the composite z-score in [1] is -0.175; in test [2] it was 0.527; in [3] it was -0.016; in [4] it was 0.776; in test [5], 1.3; in [6] it was 1.91. Further, the composite z-score in [7] was 1.4; in test [9], 0.268; in test [10] it was -0.0645. Moreover, the z-score in [8] was 0.788 (inactive).
With `O=C1NCC(=O)N2[C@@H]1C[C@@H](C(=O)O)[C@H]2c1ccc(O)cc1`, the composite z-score in [1] was 0.257; in test [2], 0.433; in [3] it was 0.0121; in test [4] it was 0.593; in [5] it was -0.218; in test [6], 1.81. Further, the composite z-score is 1.39 in [7], 0.0816 in test [9] and -0.0618 in test [10]. Also, in [8], the z-score was 4.94 (inactive).
Consider `COc1cc2c(cc1O)C(C)N(Cc1cc3c(cc1Br)OCO3)CC2` (stereo not given), for which the composite z-score in test [1] was 0.731; in test [2], -0.192; in [3], -0.0951; in test [4] it was 0.0663; in test [5], 0.511; in test [6], 0.53. For the same molecule, the composite z-score in [7] was 1.5; in test [9], -0.175; in test [10] it was 0.0749. For the same molecule, the z-score in [8] is 0.0288 (inactive).
Take `C[C@]1(C(=O)NC2CC2)c2ccccc2C(=O)N(Cc2ccc(OC(F)(F)F)cc2)[C@H]1c1ccc(CO)cc1`: the composite z-score in test [1] was 0.652; in test [2], 0.179; in test [3], -0.0642; in test [4], -0.366; in [5], -1.02; in test [6], -0.47. The composite z-score was 0.745 in test [7], 0.0221 in test [9] and -0.111 in test [10]. Moreover, the z-score in [8] was -1.68 (inactive).
